Experimental data from PubChem BioAssay (Tox21).
Inconclusive results are not listed. Entries that show only a call come without a potency. Calls of active or inactive are those of the source. Unless noted, calls come from the whole dose curve; as a rule, active = well fitted curve in the direction sought with a large enough effect in the repeat runs; inconclusive = weak or mixed curves; inactive = no such curve, though single readings can be large; an effect the other way counts as inactive or inconclusive.

Tests used:
[1] = qHTS assay to identify aromatase inhibitors - cell viability counter screen (AID 743084);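 note: cells stimulated with testosterone during compound exposure; nearly all actives have a fitted effect of over 55% in size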
[2] = target: Aryl hydrocarbon receptor (Homo sapiens) (UniProt P35869); test: qHTS assay to identify small molecule that activate the aryl hydrocarbon receptor (AhR) signaling pathway (AID 743085); note: nearly all actives have a fitted effect of over 15% in size; note: potency is the fitted concentration of half-maximal effect;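 for activation: HG2L7.5c1 human HepG2 liver cells with stably integrated DRE-driven firefly reporter; series mostly up to about 70 µM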
Sequence of Aryl hydrocarbon receptor (Homo sapiens) (P35869 whole entry, looked up): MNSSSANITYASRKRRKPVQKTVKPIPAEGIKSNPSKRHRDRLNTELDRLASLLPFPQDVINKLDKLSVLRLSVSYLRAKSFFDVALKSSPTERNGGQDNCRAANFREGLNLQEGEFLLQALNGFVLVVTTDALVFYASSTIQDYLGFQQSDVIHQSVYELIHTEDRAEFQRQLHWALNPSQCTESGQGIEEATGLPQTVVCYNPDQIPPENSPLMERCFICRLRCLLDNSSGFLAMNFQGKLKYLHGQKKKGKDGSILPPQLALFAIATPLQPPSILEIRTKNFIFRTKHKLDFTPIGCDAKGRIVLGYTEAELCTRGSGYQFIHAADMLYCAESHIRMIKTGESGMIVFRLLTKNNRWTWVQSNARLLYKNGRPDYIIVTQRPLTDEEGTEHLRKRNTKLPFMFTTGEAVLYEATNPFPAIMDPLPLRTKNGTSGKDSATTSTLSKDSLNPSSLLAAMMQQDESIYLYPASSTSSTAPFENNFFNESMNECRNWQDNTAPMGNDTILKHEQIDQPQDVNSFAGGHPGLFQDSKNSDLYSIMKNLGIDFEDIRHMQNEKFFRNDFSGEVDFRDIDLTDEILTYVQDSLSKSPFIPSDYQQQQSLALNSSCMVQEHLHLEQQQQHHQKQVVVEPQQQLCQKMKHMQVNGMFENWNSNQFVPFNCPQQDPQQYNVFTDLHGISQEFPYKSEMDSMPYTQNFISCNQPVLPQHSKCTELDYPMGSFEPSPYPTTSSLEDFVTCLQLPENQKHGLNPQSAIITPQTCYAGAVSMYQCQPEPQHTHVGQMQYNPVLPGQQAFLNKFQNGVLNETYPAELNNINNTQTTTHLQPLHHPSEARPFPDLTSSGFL
Method in brief: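 Measured in HG2L7.5c1 cells: CellTiter-Fluor signal (30 min incubation, 37C) for viability, then luciferase luminescence (30 min, room temperature). Compound contact time was 24 h at 37C, following a 5 h pre-incubation.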

[3] = qHTS assay to identify small molecule that activate the aryl hydrocarbon receptor (AhR) signaling pathway - cell viability counter screen (AID 743086); note: nearly all actives have a fitted effect of over 45% in size; note: potency is the fitted concentration of half-maximal effect
Method in brief: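 HepG2-AhR-luc (HG2L7.5c1) cells, 4000/well, were preincubated 5 h at 37C, exposed to compound in qHTS format for 24 hr at 37C, then given CellTiter-Fluor for 30 min; viability was read as fluorescence in the reporter wells.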

[4] = target: Peroxisome proliferator-activated receptor gamma (Homo sapiens) (UniProt P37231); test: qHTS assay to identify small molecule agonists of the peroxisome proliferator-activated receptor gamma (PPARg) signaling pathway (AID 743094; active = well fitted activation curve with a large enough effect in the signal ratio in the repeat runs, not every such curve was filed as active; the % refers to the signal ratio)
Sequence of Peroxisome proliferator-activated receptor gamma (Homo sapiens) (P37231 whole entry, looked up): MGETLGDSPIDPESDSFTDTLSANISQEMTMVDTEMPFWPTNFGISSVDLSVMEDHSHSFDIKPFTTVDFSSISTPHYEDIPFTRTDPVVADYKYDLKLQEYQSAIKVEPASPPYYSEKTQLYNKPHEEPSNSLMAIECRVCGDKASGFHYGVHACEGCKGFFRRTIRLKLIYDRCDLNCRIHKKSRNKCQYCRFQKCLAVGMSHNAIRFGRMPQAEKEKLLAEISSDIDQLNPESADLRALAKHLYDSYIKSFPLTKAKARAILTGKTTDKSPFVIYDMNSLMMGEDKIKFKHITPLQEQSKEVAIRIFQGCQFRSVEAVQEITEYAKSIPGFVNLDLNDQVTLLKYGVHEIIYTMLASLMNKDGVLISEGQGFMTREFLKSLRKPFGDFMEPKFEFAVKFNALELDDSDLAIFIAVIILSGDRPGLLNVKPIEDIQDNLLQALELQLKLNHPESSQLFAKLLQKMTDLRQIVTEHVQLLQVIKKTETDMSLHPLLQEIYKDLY
Method in brief: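 Cell-based bla reporter, HEK293H background, PPARg-driven UAS. Pre-incubation 5 h, 37C, 5% CO2. Compound 17 h, 37C. Substrate 1 h RT; fluorescence.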

[5] = qHTS assay to identify small molecule antagonists of the peroxisome proliferator-activated receptor gamma (PPARg) signaling pathway - cell viability counter screen (AID 743194); note: nearly all actives have a fitted effect of over 55% in size
Method in brief: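 PPARg-UAS-bla HEK293H cells were plated, rested 5 h at 37 C, then treated with compounds plus rosiglitazone (50 nM final) for 17 h at 37 C; viability was then read by CellTiter-Glo luminescence after 30 min at room temperature.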

[6] = qHTS assay for small molecule agonists of the antioxidant response element (ARE) signaling pathway - cell viability counter screen (AID 743203; calls by dose curve; note: nearly all actives have a fitted effect of over 55% in size)
Method in brief: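 Measured in the same wells as the beta-lactamase ARE reporter, this read-out is CellTiter-Glo luminescence from HepG2 ARE-bla cells given compounds for 16 hrs.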

[7] = qHTS assay for small molecule activators of the heat shock response signaling pathway - cell viability counter screen (AID 743209); note: nearly all actives have a fitted effect of over 50% in size
Method in brief: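 Same-well multiplex: after 2.5 h room-temperature incubation with LiveBLAzer B/G substrate and fluorescence reading, CellTiter-Glo reagent was added to HSE-bla HeLa cells that had received compound for 5 h at 37 C; luminescence read after 30 min.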

[8] = qHTS assay for small molecule activators of the heat shock response signaling pathway (AID 743210; active = well fitted activation curve with a large enough effect in the signal ratio in the repeat runs, with a control signal flat, not every such curve was filed as active; the % refers to the signal ratio; note: series mostly up to about 63 µM)
Method in brief: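 Heat shock element–beta-lactamase HeLa reporter cells; qHTS with compounds for 5 h at 37 C; detection by FRET substrate fluorescence after 2.5 h at RT.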

[9] = qHTS assay to identify small molecule agonists of the peroxisome proliferator-activated receptor delta (PPARd) signaling pathway - cell viability counter screen (AID 743211); note: nearly all actives have a fitted effect of over 55% in size; note: potency is the fitted concentration of half-maximal effect
Method in brief: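 Following 5 h plating at 37 C and 5% CO2, PPARd UAS-bla HEK293H cells took up test compounds for 17 h. Viability was quantified by luminescence 30 min after CellTiter-Glo addition at room temperature.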

[10] = qHTS assay to identify small molecule antagonists of the farnesoid-X-receptor (FXR) signaling pathway - cell viability counter screen (AID 743221; active = well fitted cell-killing curve with a large enough effect in the repeat runs, not every such curve was filed as active; note: nearly all actives have a fitted effect of over 50% in size)
Method in brief: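 Compound effects on cell number were measured as CellTiter-Glo luminescence in HEK 293T cells expressing FXR-UAS-bla, after 16 h at 37 C with 50 uM CDCA (final).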

[11] = target: Vitamin D3 receptor (Homo sapiens) (UniProt P11473); test: qHTS assay to identify small molecule agonists of the vitamin D receptor (VDR) signaling pathway (AID 743222; calls by dose curve)
Sequence of Vitamin D3 receptor (Homo sapiens) (P11473 whole entry, looked up): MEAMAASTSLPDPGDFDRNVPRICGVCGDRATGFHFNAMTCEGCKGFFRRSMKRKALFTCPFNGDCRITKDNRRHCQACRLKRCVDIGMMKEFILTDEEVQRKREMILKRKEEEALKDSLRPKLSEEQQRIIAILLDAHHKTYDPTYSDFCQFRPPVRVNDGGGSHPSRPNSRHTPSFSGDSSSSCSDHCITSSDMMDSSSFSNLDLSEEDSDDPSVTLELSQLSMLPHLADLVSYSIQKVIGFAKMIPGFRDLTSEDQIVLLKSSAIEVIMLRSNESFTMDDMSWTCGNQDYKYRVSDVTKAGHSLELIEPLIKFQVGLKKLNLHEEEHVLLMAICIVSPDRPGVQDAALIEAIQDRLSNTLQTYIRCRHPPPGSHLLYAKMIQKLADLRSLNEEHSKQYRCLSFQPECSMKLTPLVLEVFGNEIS
Method in brief: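 Following 4 h attachment at 37C, VDR-bla cells (2,000 per well) received DMSO-dissolved compounds or controls. After 16 h incubation, LiveBLAzer B/G FRET substrate was added and fluorescence read 2 h later at room temperature.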

[12] = target: Vitamin D3 receptor (Homo sapiens) (UniProt P11473); test: qHTS assay to identify small molecule antagonists of the vitamin D receptor (VDR) signaling pathway (AID 743223; active = well fitted inhibition curve with a large enough effect in the signal ratio in the repeat runs, not every such curve was filed as active; the % refers to the signal ratio)
Method in brief: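 Beta-lactamase activity in VDR-bla cells is measured by FRET substrate fluorescence (2 h, room temperature) after cells spend 16 h at 37C with test compound and 3 nM final 1alpha,25-dihydroxyvitamin D3.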

[13] = target: Peroxisome proliferator-activated receptor gamma (Homo sapiens) (UniProt P37231); test: qHTS assay to identify small molecule antagonists of the peroxisome proliferator-activated receptor gamma (PPARg) signaling pathway (AID 743191; calls by dose curve; note: series mostly up to about 63 µM; nearly all actives have a fitted effect of over 30% in size)
Method in brief: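 GeneBLAzer PPARg UAS-bla HEK293H cells carrying a UAS-driven beta-lactamase reporter were plated at 3000 cells/well, preincubated 5 h at 37C, then given compound for 17 h at 37C; LiveBLAzer B/G FRET substrate was read after 1 h at room temperature.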

[14] = qHTS assay for small molecule agonists of the antioxidant response element (ARE) signaling pathway (AID 743202; active = well fitted activation curve with a large enough effect in the signal ratio in the repeat runs, not every such curve was filed as active; the % refers to the signal ratio; note: potency is the fitted concentration of half-maximal effect)
Method in brief: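 Following a 16 h, 37 C exposure of reporter HepG2 cells (ARE-driven beta-lactamase, 2,000 cells/well) to compounds, FRET substrate was applied for 2 h at room temperature and fluorescence intensity recorded.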

[15] = target: Peroxisome proliferator-activated receptor delta (Homo sapiens) (UniProt Q03181); test: qHTS assay to identify small molecule agonists of the peroxisome proliferator-activated receptor delta (PPARd) signaling pathway (AID 743212; calls by dose curve)
Sequence of Peroxisome proliferator-activated receptor delta (Homo sapiens) (Q03181 whole entry, looked up): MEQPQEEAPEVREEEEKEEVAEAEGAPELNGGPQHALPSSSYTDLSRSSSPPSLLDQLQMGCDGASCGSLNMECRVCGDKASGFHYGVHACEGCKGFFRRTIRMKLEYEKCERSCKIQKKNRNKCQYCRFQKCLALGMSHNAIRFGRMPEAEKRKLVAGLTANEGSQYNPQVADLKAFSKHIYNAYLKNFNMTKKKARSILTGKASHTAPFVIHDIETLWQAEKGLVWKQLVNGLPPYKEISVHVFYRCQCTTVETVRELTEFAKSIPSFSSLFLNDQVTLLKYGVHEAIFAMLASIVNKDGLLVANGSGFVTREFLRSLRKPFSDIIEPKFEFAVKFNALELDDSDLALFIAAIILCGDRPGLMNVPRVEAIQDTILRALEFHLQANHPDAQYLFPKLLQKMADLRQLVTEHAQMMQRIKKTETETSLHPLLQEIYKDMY
Method in brief: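 Beta-lactamase reporter read by fluorescence (LiveBLAzer B/G FRET, 2 h, room temperature). Test agents, in DMSO, incubated at 37 C with PPARd-bla HEK293H cells.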

[16] = qHTS assay to identify small molecule antagonists of the peroxisome proliferator-activated receptor delta (PPARd) signaling pathway - cell viability counter screen (AID 743213); note: nearly all actives have a fitted effect of over 50% in size
Method in brief: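 PPARd-bla HEK293H cells (3000/well) got compound plus 300 nM L165041 agonist for 17 h at 37 C. Viability in the same wells came from CellTiter-Glo luminescence after 30 min at room temperature.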

[17] = target: Peroxisome proliferator-activated receptor delta (Homo sapiens) (UniProt Q03181); test: qHTS assay to identify small molecule antagonists of the peroxisome proliferator-activated receptor delta (PPARd) signaling pathway (AID 743215; active = well fitted inhibition curve with a large enough effect in the signal ratio in the repeat runs, not every such curve was filed as active; the % refers to the signal ratio;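 note: cells stimulated with agonist L165041 at 300 nM final during compound exposure; series mostly up to about 62 µM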)
Method in brief: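 Fluorescence from cleaved LiveBLAzer B/G FRET substrate (2 h, room temperature) reports PPARd-driven beta-lactamase in HEK293H UAS-bla cells. Cells had been treated 17 h at 37 C with compound plus 300 nM final L165041.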

[18] = qHTS assay to identify small molecule agonists of the farnesoid-X-receptor (FXR) signaling pathway - cell viability counter screen (AID 743218); note: nearly all actives have a fitted effect of over 45% in size
Method in brief: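 Readout: CellTiter-Glo luminescence, 30 min RT, multiplexed after the FXR-bla FRET reading. HEK 293T FXR-UAS-bla cells received compound 5 h post-plating and were incubated 16 h at 37 C.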

[19] = target: Bile acid receptor (Homo sapiens) (UniProt Q96RI1); test: qHTS assay to identify small molecule antagonists of the farnesoid-X-receptor (FXR) signaling pathway (AID 743217; active = well fitted inhibition curve with a large enough effect in the signal ratio in the repeat runs, not every such curve was filed as active; the % refers to the signal ratio)
Sequence of Bile acid receptor (Homo sapiens) (Q96RI1 whole entry, looked up): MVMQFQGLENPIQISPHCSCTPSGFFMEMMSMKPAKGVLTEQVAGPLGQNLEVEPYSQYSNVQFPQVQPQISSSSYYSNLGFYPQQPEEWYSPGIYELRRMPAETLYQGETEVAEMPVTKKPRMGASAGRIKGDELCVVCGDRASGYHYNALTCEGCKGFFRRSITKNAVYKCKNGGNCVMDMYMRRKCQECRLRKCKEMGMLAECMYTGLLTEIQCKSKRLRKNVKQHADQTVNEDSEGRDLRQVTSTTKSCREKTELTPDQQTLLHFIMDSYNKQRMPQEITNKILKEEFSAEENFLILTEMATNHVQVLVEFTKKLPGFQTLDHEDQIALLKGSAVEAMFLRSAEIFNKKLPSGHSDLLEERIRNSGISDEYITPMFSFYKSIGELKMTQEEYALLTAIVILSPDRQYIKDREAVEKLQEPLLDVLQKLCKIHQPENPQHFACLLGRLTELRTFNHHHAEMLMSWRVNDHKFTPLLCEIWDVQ
Method in brief: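 FRET fluorescence after 2 h room-temperature LiveBLAzer loading gives the readout. Prior step: FXR-bla HEK 293T cells, seeded and incubated 5 h, received test compounds plus 50 uM final CDCA for 16 h at 37 °C.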

[20] = target: Bile acid receptor (Homo sapiens) (UniProt Q96RI1); test: qHTS assay to identify small molecule agonists of the farnesoid-X-receptor (FXR) signaling pathway (AID 743220; active = well fitted activation curve with a large enough effect in the signal ratio in the repeat runs, not every such curve was filed as active; the % refers to the signal ratio)
Method in brief: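 FXR-UAS-bla HEK 293T cells carrying a UAS-driven beta-lactamase reporter were plated for 5 h at 37C/5% CO2, then exposed to DMSO-dissolved Tox21 10K compounds for 16 h at 37C. A LiveBLAzer B/G FRET substrate was loaded for 2 h at room temperature before fluorescence reading.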

O=C(CCN1CCN2CCCC2C1)N1c2ccccc2Sc2ccc(Cl)cc21 (configuration not stated)
Potency [1]: inactive
Potency [2]: inactive
Potency [3]: 23.7 µM (active)
Potency [4]: inactive
Potency [5]: inactive
Potency [6]: inactive
Potency [7]: inactive
outcome [8]: inactive
Potency [9]: inactive
Potency [10]: inactive
outcome [11]: inactive
Potency [12]: inactive

C1=Cc2ccccc2C1
Potency [1]: inactive
Potency [2]: 27.3 µM (active)
Potency [3]: inactive
Potency [13]: inactive
Potency [5]: inactive
Potency [14]: inactive
Potency [6]: inactive
Potency [7]: inactive
outcome [8]: inactive
Potency [9]: inactive
outcome [15]: inactive
Potency [16]: inactive
outcome [17]: inactive
Potency [18]: inactive
Potency [10]: inactive
outcome [11]: inactive
Potency [12]: inactive

CC(C)c1ccc2c(C(C)C)cc(C(C)C)c(S(=O)(=O)O)c2c1
Potency [1]: inactive
Potency [2]: inactive
Potency [3]: inactive
Potency [4]: inactive
Potency [5]: inactive
Potency [7]: inactive
outcome [8]: inactive
Potency [9]: inactive
outcome [15]: inactive
Potency [16]: inactive
outcome [17]: inactive
outcome [19]: inactive
Potency [18]: inactive
outcome [20]: inactive
Potency [10]: inactive
outcome [11]: inactive

CCCCCOC(=O)COc1cc(N2C(=O)C3=C(CCCC3)C2=O)c(F)cc1Cl
Potency [1]: inactive
Potency [2]: inactive
Potency [3]: inactive
Potency [4]: inactive
Potency [5]: inactive
Potency [6]: inactive
Potency [7]: inactive
outcome [8]: inactive
Potency [9]: inactive
Potency [16]: inactive
Potency [10]: inactive
outcome [11]: inactive
Potency [12]: inactive

NC(=S)N/N=C/c1cccnc1
Potency [1]: inactive
Potency [2]: inactive
Potency [3]: inactive
Potency [4]: inactive
Potency [14]: inactive
Potency [6]: inactive
Potency [7]: inactive
outcome [8]: inactive
Potency [9]: inactive
outcome [15]: inactive
Potency [16]: inactive
outcome [17]: inactive
Potency [18]: inactive
Potency [10]: inactive
outcome [11]: inactive
Potency [12]: inactive

CN(C)CCCNCCCN
Potency [1]: inactive
Potency [2]: inactive
Potency [3]: inactive
Potency [4]: inactive
Potency [6]: inactive
Potency [7]: inactive
outcome [8]: inactive
Potency [9]: inactive
outcome [15]: inactive
Potency [16]: inactive
outcome [17]: inactive
outcome [19]: inactive
outcome [20]: inactive
Potency [10]: inactive
outcome [11]: inactive
Potency [12]: inactive

C#CCOC(=O)[C@@H](C)Oc1ccc(Oc2ncc(Cl)cc2F)cc1
Potency [1]: inactive
Potency [2]: inactive
Potency [3]: inactive
Potency [4]: inactive
Potency [5]: inactive
Potency [6]: inactive
Potency [7]: inactive
Potency [9]: inactive
outcome [15]: inactive
Potency [16]: inactive
outcome [17]: inactive
Potency [18]: inactive
outcome [20]: inactive
outcome [11]: inactive
Potency [12]: inactive

Cc1ccccc1N=Nc1ccc(N=Nc2c(O)ccc3ccccc23)c(C)c1
Potency [1]: inactive
Potency [2]: 13.3 µM (active)
Potency [3]: inactive
Potency [13]: inactive
Potency [5]: inactive
Potency [6]: inactive
Potency [7]: inactive
outcome [8]: inactive
Potency [9]: inactive
outcome [15]: inactive
Potency [16]: inactive
outcome [17]: inactive
Potency [18]: inactive
Potency [10]: inactive

CCCCCC/C=C/C=O
Potency [1]: inactive
Potency [2]: inactive
Potency [3]: inactive
Potency [4]: inactive
Potency [5]: inactive
Potency [14]: inactive
Potency [6]: inactive
Potency [7]: inactive
Potency [10]: inactive

C=CCCCCCC
Potency [1]: inactive
Potency [2]: inactive
Potency [3]: inactive
Potency [13]: inactive
Potency [5]: inactive
Potency [14]: inactive
Potency [6]: inactive
Potency [7]: inactive
Potency [9]: inactive
Potency [16]: inactive
Potency [18]: inactive
outcome [20]: inactive

CC1(C)CCC(C)(C)c2cc(NC(=O)c3ccc(C(=O)O)cc3)ccc21
Potency [1]: inactive
Potency [2]: inactive
Potency [3]: inactive
Potency [4]: inactive
Potency [5]: inactive
Potency [6]: inactive
Potency [7]: inactive
Potency [9]: inactive
outcome [15]: inactive
Potency [16]: inactive
outcome [17]: inactive
outcome [19]: inactive
Potency [18]: inactive
Potency [10]: inactive
outcome [11]: inactive
Potency [12]: inactive

CC/C(=C\C(=N/O)C(N)=O)C(C)[N+](=O)[O-] (configuration not stated)
Potency [1]: inactive
Potency [2]: inactive
Potency [3]: inactive
Potency [13]: inactive
Potency [5]: inactive
Potency [6]: inactive
Potency [7]: inactive
Potency [9]: inactive
Potency [16]: inactive
Potency [18]: inactive
Potency [10]: inactive
outcome [11]: inactive

NC1CCN(c2nc3c(cc2F)c(=O)c(C(=O)O)cn3-c2ccc(F)cc2F)C1 (configuration not stated)
Potency [1]: inactive
Potency [2]: inactive
Potency [3]: inactive
Potency [5]: inactive
Potency [14]: 26.6 µM (active)
Potency [6]: inactive
Potency [7]: inactive
Potency [9]: inactive
Potency [16]: inactive
Potency [18]: inactive

CN(C)CC/C=C1\c2ccccc2COc2ccccc21
Potency [1]: inactive
Potency [2]: inactive
Potency [3]: inactive
Potency [5]: inactive
Potency [14]: inactive
Potency [6]: inactive
Potency [7]: inactive
outcome [8]: inactive
Potency [9]: 26.6 µM (active)
outcome [19]: inactive
outcome [20]: inactive
Potency [10]: inactive
outcome [11]: inactive
Potency [12]: inactive
